Data on ten molecules can be found in PubChem BioAssay (Tox21).

Assay [1] can be described thus: qHTS assay to identify small molecule agonists of the TGF-beta/Smad signaling pathway - cell viability counter screen (AID 1346829). Also: top concentration of the series differs between compounds; nearly all actives have a fitted effect of over 45% in size. In short, it runs like this:
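In parallel with the Smad reporter read, viability of HEK 293T cells stably carrying SBE-bla is quantified by ATP luminescence following 5 hr compound treatment.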

Assay [2] in a line: qHTS assay to identify small molecule agonists of the TGF-beta/Smad signaling pathway (AID 1346859; active = well fitted activation curve with a large enough effect in the signal ratio in the repeat runs, not every such curve was filed as active; the % refers to the signal ratio; also: series mostly up to about 77 µM). In outline:
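Stable Smad binding element-beta-lactamase HEK 293T cells; 5 hr compound exposure at 37 C under 5% CO2; 2 hr room-temperature substrate step; fluorescence excited at 405 nm, collected at 460 nm and 530 nm.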
(In general: qHTS replaces the single test concentration by a dilution series.)

Assay [3] can be described thus: Human pregnane X receptor (PXR) small molecule agonists, qHTS cell viability counter screen (AID 1346977). Also: nearly all actives have a fitted effect of over 50% in size. In outline:
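Readout is CellTiter-Fluor fluorescence from PXR-Luc HepG2 cells. Plated cells rested 5hr, then were treated with compounds for 24hr at 37C and 5% CO2, with reagent present during the last hour.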

Assay [4] is described as follows: Caspase-3/7 induction in HepG2 cells by small molecules, qHTS assay (AID 1346978). Also: nearly all actives have a fitted effect of over 15% in size. In short, it runs like this: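 Wild-type HepG2 cells, 2,000/well, settled 5 hr at 37 C and 5% CO2, then compound-treated for 17 hr; caspase-3/7 activity read by luminescent Caspase-Glo 3/7 after 30 min at room temperature.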
The nature of assay [5]: Caspase-3/7 induction in CHO-K1 cells by small molecules, qHTS assay (AID 1346980). Also: nearly all actives have a fitted effect of over 15% in size. In outline:
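Wild-type CHO-K1 cells exposed to compounds for 17hr at 37 C, 5% CO2. Caspase-3/7 activity then measured by Caspase-Glo 3/7 luminescence after 30min at room temperature.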

Assay [6] in a line: Caspase-3/7 induction in HepG2 cells by small molecules, qHTS cell viability counter screen (AID 1346981). Also: series mostly up to about 92 µM; nearly all actives have a fitted effect of over 30% in size. In outline:
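Steps: seed 2,000 HepG2 cells per well; incubate 5 hr at 37 C; pin-add compounds in DMSO; incubate 16 hr; add CellTiter-Fluor; after 1 hr at 37 C and 5% CO2, read fluorescence.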

For assay [7], the target named is Cytochrome P450 2D6 (Homo sapiens) (UniProt P10635). Briefly: Cytochrome P450 Family 2 Subfamily D Member 6 (CYP2D6) small molecule antagonists: luciferase reporter qHTS assay (AID 1671196). Also: nearly all actives have a fitted effect of over 50% in size. Also: potency is read from the fitted curve at half-maximal effect. As to activity change, negative = inhibition: series mostly up to about 120 µM. In outline: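 P450-Glo format: CYP2D6 converts a proluciferin substrate to luciferin in an NADPH-driven reaction lasting 1 h at room temperature. Light output, proportional to CYP2D6 activity, reflects interference by test chemicals.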
Cytochrome P450 2D6 (Homo sapiens), sequence (P10635 whole entry, looked up): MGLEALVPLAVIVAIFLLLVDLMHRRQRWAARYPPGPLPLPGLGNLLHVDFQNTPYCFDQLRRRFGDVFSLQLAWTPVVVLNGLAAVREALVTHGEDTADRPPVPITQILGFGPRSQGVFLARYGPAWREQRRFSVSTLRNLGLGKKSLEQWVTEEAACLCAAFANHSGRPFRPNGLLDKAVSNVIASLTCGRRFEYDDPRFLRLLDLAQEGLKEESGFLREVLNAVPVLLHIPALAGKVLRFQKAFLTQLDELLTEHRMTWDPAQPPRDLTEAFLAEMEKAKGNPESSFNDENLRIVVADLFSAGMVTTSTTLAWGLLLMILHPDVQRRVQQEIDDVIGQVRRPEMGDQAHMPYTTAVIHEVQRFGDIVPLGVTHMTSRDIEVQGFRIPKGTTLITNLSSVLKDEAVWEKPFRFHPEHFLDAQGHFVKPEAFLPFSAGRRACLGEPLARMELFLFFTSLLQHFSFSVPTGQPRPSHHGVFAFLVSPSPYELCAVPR

Assay [8] concerns the target Cytochrome P450 2C19 (Homo sapiens) (UniProt P33261). Kind of assay: Cytochrome P450 Family 2 Subfamily C Member 19 (CYP2C19) small molecule antagonists: luciferase reporter qHTS assay (AID 1671197). Also: nearly all actives have a fitted effect of over 65% in size. Also: potency is read from the fitted curve at half-maximal effect. As to activity change, negative = inhibition: series mostly up to about 120 µM. In outline:
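Compounds were tested on CYP2C19 activity via proluciferin conversion to luciferin. The 37C, 1 h reaction followed NADPH addition; detection reagent stopped it.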
(In general: Reporter assays use an easily measured gene product as a stand-in for the process of interest.)

The target of assay [9] is Cytochrome P450 2C9 (Homo sapiens) (UniProt P11712). Kind of assay: Cytochrome P450 Family 2 Subfamily C Member 9 (CYP2C9) small molecule antagonists: luciferase reporter qHTS assay (AID 1671198). Also: series mostly up to about 120 µM; nearly all actives have a fitted effect of over 50% in size. In short, it runs like this: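 P450-Glo proluciferin substrate with CYP2C9 enzyme; 10 min RT preincubation, then NADPH regeneration 1 h at 37C; luciferin detection reagent 20 min RT, luminescence in relative luminescence units.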
Cytochrome P450 2C9 (Homo sapiens), sequence (P11712 whole entry, looked up): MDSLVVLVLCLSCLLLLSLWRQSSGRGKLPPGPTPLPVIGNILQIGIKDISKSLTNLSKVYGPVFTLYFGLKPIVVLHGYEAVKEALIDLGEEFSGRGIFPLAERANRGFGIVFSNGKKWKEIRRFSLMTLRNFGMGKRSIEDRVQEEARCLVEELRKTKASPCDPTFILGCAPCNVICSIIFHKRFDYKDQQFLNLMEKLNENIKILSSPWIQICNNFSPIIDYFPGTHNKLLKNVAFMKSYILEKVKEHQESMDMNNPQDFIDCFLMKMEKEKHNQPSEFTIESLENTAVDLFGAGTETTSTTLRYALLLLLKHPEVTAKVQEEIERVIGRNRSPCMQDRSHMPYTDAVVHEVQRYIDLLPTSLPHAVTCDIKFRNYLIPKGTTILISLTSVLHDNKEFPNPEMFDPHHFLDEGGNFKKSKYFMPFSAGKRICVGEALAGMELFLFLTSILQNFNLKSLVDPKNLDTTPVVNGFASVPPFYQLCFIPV

Assay [10] addresses Cytochrome P450 1A2 (Homo sapiens) (UniProt P05177). Kind of assay: Cytochrome P450 Family 1 Subfamily A Member 2 (CYP1A2) small molecule antagonists: luciferase reporter qHTS assay (AID 1671199). Also: nearly all actives have a fitted effect of over 50% in size. Also: potency is read from the fitted curve at half-maximal effect. As to activity change, negative = inhibition: series mostly up to about 120 µM. In short, it runs like this: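 Inhibition of CYP1A2 conversion of proluciferin to luciferin, detected by luminescence. Reaction run 1 h at room temperature with NADPH regeneration after brief compound preincubation.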

The target of assay [11] is Voltage-gated inwardly rectifying potassium channel KCNH2 (Homo sapiens) (UniProt Q12809). Kind of assay: Human Ether-a-go-go-Related Gene (hERG) channel small molecule antagonists: fluorescence cell-based qHTS assay (AID 1671200). In short, it runs like this:
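Measured: Tl+ flux via fluorescence (480/540 nm) in hERG-expressing U2OS cells after 1 h dye loading at room temperature.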
(hERG is a cardiac potassium channel; its block is linked to QT prolongation.)

Assay [12] can be described thus: Caspase-3/7 induction in CHO-K1 cells by small molecules, qHTS cell viability counter screen (AID 1346979). Also: nearly all actives have a fitted effect of over 35% in size. In outline: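 To flag cytotoxic compounds, treated CHO-K1 wild-type cells were given CellTiter-Fluor at 16hr and read fluorescently after 1hr at 37C; the caspase-3/7 luminescence was measured in these same wells.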
In assay [13] the target is Nuclear receptor subfamily 1 group I member 2 (Homo sapiens) (UniProt O75469). Kind of assay: Human pregnane X receptor (PXR) small molecule agonists, qHTS assay (AID 1346982). Also: nearly all actives have a fitted effect of over 35% in size. In short, it runs like this: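 Agonist mode qHTS: PXR-Luc HepG2 cells plated 5 hr before DMSO-dissolved compounds were pinned in, cultured 24 hr at 37 C, 5% CO2; ONE-Glo luminescence readout.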
Nuclear receptor subfamily 1 group I member 2 (Homo sapiens), sequence (O75469 whole entry, looked up): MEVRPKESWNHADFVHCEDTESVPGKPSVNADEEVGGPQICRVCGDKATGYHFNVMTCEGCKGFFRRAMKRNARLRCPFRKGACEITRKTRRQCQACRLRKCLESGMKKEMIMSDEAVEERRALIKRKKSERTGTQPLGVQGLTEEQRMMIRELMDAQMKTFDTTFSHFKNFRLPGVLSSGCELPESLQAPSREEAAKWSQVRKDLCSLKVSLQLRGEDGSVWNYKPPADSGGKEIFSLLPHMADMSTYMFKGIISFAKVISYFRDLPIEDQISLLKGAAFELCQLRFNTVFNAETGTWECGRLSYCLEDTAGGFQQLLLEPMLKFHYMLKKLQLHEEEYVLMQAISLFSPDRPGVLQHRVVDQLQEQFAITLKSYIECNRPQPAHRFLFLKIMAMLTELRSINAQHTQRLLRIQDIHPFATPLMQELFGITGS

Assay [14] deals with Cytochrome P450 3A4 (Homo sapiens) (UniProt P08684). Briefly: Cytochrome P450 Family 3 Subfamily A Member 4 (CYP3A4) small molecule antagonists: luciferase reporter qHTS assay (AID 1671201). In outline:
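Setup: enzyme-substrate mix, compound pin transfer, 10 min RT. Reaction: NADPH regeneration solution, 1 h RT. Readout: detection reagent stops turnover, luminescence measured after 20 min, expressed in relative luminescence units.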

Assay [15] concerns the target Nuclear receptor subfamily 1 group I member 2 (Rattus norvegicus) (UniProt Q9R1A7). Kind of assay: Rat pregnane X receptor (rPXR) activation by small molecules, qHTS assay (AID 1346983). Also: nearly all actives have a fitted effect of over 20% in size. The note with it: rPXR luciferase reporter cells, One-Glo luminescence, 24 h; max activation: hits give high values. In outline: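 Cell-based rPXR activation assay: rPXR cells, 2,000 per well, rested 5hr at 37 C, then exposed to compounds in DMSO for 24 hr at 37 C. Luciferase activity read by One-Glo luminescence after 30 min at room temperature.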

For assay [16], the target named is Nuclear receptor subfamily 1 group I member 2 (Homo sapiens) (UniProt O75469). Kind of assay: Human pregnane X receptor (PXR) activation by small molecules, qHTS assay (AID 1346985). Also: nearly all actives have a fitted effect of over 40% in size. In outline:
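DPX-2 cells (HepG2 co-transfected with a PXR response element and a CYP3A4-promoter luciferase construct) were seeded at 2,000 per well, rested 5 hr at 37C, then exposed to DMSO-dissolved compounds for 24 hr. Activation was read as luciferase luminescence.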

Values without a mark were called inactive. Inconclusive results are not listed. The source made the active and inactive calls. Unless noted, calls follow the shape of the dose curve; as a rule, active = well fitted curve in the direction sought with a large enough effect in the repeat runs; inconclusive = weak or mixed curves; inactive = no such curve, though single readings can be large; an effect the other way counts as inactive or inconclusive.
% is scaled to controls: 0 for no effect and ±100 for the full control effect.

Cytochrome P450 1A2 (Homo sapiens), sequence (P05177 whole entry, looked up): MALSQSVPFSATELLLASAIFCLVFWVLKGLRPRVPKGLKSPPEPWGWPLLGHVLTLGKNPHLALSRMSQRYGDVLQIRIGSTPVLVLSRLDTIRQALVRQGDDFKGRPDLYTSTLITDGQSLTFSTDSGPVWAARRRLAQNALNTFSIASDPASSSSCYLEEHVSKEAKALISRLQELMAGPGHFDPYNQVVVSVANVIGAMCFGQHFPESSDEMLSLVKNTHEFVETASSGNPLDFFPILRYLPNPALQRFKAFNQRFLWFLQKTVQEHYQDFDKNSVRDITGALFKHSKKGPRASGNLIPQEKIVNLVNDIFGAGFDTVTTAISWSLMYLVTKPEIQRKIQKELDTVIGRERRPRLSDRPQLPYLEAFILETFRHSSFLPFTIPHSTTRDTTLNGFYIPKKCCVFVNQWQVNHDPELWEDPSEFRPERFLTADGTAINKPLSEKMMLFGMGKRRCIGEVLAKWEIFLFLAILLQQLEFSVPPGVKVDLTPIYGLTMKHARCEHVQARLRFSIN
Cytochrome P450 2C19 (Homo sapiens), sequence (P33261 whole entry, looked up): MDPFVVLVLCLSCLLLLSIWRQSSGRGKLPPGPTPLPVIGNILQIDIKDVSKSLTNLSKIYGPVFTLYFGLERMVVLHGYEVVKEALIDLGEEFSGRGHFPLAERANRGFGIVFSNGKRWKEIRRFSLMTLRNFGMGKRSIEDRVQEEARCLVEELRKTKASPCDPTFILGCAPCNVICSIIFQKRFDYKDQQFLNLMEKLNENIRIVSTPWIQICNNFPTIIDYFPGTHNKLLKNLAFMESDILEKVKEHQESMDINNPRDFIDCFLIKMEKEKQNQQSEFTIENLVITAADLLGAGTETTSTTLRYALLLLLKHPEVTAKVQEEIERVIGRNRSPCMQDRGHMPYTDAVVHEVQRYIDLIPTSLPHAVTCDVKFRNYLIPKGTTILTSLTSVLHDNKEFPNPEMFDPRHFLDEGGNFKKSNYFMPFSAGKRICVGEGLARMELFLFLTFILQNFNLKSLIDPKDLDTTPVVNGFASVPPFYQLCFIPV
Voltage-gated inwardly rectifying potassium channel KCNH2 (Homo sapiens), sequence (Q12809 whole entry, looked up): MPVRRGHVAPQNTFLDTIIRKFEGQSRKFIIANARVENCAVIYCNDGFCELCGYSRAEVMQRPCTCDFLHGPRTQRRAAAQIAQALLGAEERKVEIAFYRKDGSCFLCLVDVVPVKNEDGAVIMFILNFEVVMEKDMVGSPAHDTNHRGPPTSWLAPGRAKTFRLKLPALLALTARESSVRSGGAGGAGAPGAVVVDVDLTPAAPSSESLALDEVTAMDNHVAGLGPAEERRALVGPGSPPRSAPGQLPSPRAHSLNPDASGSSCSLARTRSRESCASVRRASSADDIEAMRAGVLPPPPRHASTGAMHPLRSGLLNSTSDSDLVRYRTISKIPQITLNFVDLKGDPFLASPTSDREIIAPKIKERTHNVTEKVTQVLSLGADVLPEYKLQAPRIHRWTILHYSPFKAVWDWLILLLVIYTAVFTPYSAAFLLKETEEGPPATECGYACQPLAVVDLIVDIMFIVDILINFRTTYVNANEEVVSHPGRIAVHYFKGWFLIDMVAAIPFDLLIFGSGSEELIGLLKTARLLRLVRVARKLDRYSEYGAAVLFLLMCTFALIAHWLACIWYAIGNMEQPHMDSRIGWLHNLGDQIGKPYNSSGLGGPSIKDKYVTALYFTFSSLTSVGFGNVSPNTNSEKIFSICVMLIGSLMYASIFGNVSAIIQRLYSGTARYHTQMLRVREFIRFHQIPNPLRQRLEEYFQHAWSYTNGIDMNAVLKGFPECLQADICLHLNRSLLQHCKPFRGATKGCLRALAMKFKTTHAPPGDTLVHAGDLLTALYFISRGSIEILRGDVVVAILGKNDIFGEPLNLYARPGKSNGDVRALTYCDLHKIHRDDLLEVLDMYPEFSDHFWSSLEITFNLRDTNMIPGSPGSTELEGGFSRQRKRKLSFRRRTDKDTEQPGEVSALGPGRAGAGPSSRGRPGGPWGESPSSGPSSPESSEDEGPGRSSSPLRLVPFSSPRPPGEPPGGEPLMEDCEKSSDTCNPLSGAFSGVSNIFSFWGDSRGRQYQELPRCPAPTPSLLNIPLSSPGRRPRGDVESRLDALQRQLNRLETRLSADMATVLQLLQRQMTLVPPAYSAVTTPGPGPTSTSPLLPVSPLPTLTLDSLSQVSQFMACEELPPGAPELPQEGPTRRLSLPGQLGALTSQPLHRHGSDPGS
Cytochrome P450 3A4 (Homo sapiens), sequence (P08684 whole entry, looked up): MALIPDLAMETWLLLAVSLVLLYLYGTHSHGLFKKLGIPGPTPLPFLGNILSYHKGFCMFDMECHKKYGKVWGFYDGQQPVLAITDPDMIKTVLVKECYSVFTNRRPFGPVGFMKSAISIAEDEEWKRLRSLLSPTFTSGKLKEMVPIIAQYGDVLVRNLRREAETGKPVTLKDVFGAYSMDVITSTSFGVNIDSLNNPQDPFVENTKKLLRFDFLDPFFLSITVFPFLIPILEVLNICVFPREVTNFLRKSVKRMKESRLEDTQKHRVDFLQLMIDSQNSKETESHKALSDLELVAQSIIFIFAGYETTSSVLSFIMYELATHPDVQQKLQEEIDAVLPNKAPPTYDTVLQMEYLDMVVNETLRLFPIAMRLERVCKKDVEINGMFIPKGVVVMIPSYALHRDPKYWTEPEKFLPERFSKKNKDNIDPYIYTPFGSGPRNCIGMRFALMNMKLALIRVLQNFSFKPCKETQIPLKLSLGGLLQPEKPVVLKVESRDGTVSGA
Nuclear receptor subfamily 1 group I member 2 (Rattus norvegicus), sequence (Q9R1A7 whole entry, looked up): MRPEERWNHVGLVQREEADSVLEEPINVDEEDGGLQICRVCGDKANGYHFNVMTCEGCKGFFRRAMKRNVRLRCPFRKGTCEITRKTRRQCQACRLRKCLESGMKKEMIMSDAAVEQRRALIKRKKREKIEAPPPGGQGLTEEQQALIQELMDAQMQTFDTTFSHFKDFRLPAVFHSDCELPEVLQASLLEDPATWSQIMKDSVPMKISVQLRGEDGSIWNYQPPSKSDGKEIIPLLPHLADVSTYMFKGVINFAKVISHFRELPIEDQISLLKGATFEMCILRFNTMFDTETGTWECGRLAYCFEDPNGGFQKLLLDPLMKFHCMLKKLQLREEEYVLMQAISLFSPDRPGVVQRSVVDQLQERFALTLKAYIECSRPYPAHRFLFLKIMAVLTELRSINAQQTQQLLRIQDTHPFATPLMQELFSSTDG

Take `CC(C)(c1ccc(Oc2ccc3c(c2)C(=O)OC3=O)cc1)c1ccc(Oc2ccc3c(c2)C(=O)OC3=O)cc1`: the result in [1], in assay [2], in [4] and in assay [5] was inactive. In addition, the Potency entry in [3], in assay [6], in assay [8], in [9] and in [11] was “inactive” throughout. The Potency in [7] was 39.7 µM (active); in assay [10] it was 70.6 µM (active).
With `O=C(O)C(=O)Nc1cccc(-c2nn[nH]n2)c1`, the molecule was classed as inactive in [1], in assay [2], in [4] and in [5]. Also, the Potency result in assay [3], in assay [12], in assay [13], in assay [7], in assay [8] and in [9] was “inactive” each time. The Potency entry in [10], in assay [11] and in assay [14] was “inactive” each time.
Regarding `CC(=O)OC(C)(C)Cc1ccccc1`, the molecule was called inactive in [1], in assay [2], in assay [4] and in assay [5]. For the same molecule, the Potency result in assay [3], in [12], in [7], in assay [8], in [9] and in assay [10] was “inactive” throughout. Moreover, the Potency result in assay [11] and in [14] was “inactive” throughout.
`CN=C(NC#N)NCCSCc1csc(N=C(N)N)n1`: the molecule was called inactive in assay [1], in assay [2] and in assay [4]. Besides, the Potency result in assay [3], in [12], in assay [6] and in [11] was “inactive” throughout.
Turning to `Cc1nc2ccccc2c(=O)o1`, the result in [1], in assay [2], in assay [4] and in [5] was inactive. Moreover, the Potency entry in [3], in assay [12], in assay [13] and in [11] was “inactive” each time.
Take `CCOC(=O)CCc1ccccc1`: the result in assay [1], in assay [2], in assay [4] and in [5] was inactive. Further, the Potency result in assay [3], in assay [12], in [13], in [7], in [11] and in assay [14] was “inactive” throughout.
Regarding `C=CCOc1c(Br)cc(C(C)(C)c2cc(Br)c(OCC=C)c(Br)c2)cc1Br`, the result in [1], in assay [2] and in assay [5] was inactive. In addition, the Potency entry in assay [3], in assay [12], in assay [6], in assay [7], in assay [9] and in assay [10] was “inactive” throughout. For the same molecule, the Potency entry in [11] and in [14] was “inactive” in each case. In addition, the Potency in assay [8] is 24.6 µM (active).
Regarding `O=CO`, the activity change, negative = cytotoxicity in [1] is 8.49% [at 6.97 µM]; in [3], -2.18% [at 8.39 µM]; in assay [12], -2.32% [at 8.39 µM]; in assay [6] it was 4.68% [at 8.39 µM]. Besides, the activation in assay [2] is 2.26% [at 6.97 µM]. Besides, the caspase activation in [4] was 0.203% [at 8.39 µM]. Besides, the caspase-3/7 activation in assay [5] is 0.126% [at 8.39 µM]. In addition, the activity change, negative = inhibition in assay [11] was -0.636% [at 6.97 µM].
For the molecule `Cc1cccc(Nc2ccncc2S(=O)(=O)NC(=O)NC(C)C)c1`, the result in [1], in assay [2], in [4] and in assay [5] was inactive. In addition, the Potency entry in [3], in [16], in [7], in assay [8], in [10] and in assay [11] was “inactive” each time. For the same molecule, the max activation in assay [15] is -0.7%.
For `CNC(=O)NC`, the result in [1], in [2], in assay [4] and in assay [5] was inactive. Besides, the Potency entry in [3], in [12], in [7], in assay [9], in assay [10] and in assay [11] was “inactive” in each case.
